Measured values: PubChem BioAssay
Values without a mark were called inactive. No rule for the calls is given here.

Tested on: Aerobactin synthetase IucA (Klebsiella pneumoniae hvKP1)
Experiment: IucA enzyme inhibition, primary screen, biochemical, Spectrum library (AID 1346200);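 also: 100% = wells without compound and 0% = wells lacking enzyme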
Conditions: malachite green pyrophosphate, A620, at 8 µM, stronger effect = lower value

Going from `COc1c2ccccc2nc2occc12` to `COc1c2ccoc2c(OC)c2oc(=O)ccc12`, the activity remaining rises from 115% to 121%.

First: CC1(C)C2CC[C@]3(C)C(C(=O)C=C4[C@H]5C[C@@](C)(C(=O)O)CC[C@]5(C)CC[C@]43C)[C@@]2(C)CC[C@@H]1O (stereo not given in full)
Second: CCCC(=O)O[C@]1(C(=O)CO)CCC2[C@@H]3CCC4=CC(=O)CC[C@]4(C)C3[C@@H](O)C[C@@]21C (stereo not given in full)
The activity remaining of the first is higher: 109% for the first, 79% for the second.

First: O=C(O)C1=C(CSc2nnnn2CS(=O)(=O)O)CS[C@@H]2C(NC(=O)[C@H](O)c3ccccc3)C(=O)N12 (stereo not given in full)
Second: CC1(C)S[C@@H]2[C@H](NC(=O)[C@@H](N)c3ccc(O)cc3)C(=O)N2[C@H]1C(=O)O
The activity remaining of the first is higher: 116% for the first, 99.8% for the second.

First: CC(=O)N=c1sc(S(N)(=O)=O)nn1C
Second: CO[C@@]12[C@@H]3NC3CN1C1=C(C(=O)C(N)=C(C)C1=O)[C@@H]2COC(N)=O (stereo not given in full)
The activity remaining of the first is lower: 86.3% for the first, 95.4% for the second.

Compared with `CCCCOc1cc(C(=O)NCCN(CC)CC)c2ccccc2n1`, `CCN(CC)CCNc1ccc(CO)c2sc3ccccc3c(=O)c12` is higher in activity remaining: 103% for the first, 114% for the second.

First: CC(C)C1CCC(C(=O)N[C@@H](Cc2ccccc2)C(=O)O)CC1 (stereo not given in full)
Second: C[N+]1(C)C2CC[C@H]1CC(OC(=O)C(O)c1ccccc1)C2 (stereo not given in full)
The activity remaining of the first is higher: 118% for the first, 95% for the second.

Compared with `Cc1c(Nc2ncccc2C(=O)O)cccc1C(F)(F)F`, `Nc1ccc(C(=O)O)c(O)c1` is lower in activity remaining: 117% for the first, 108% for the second.

First: Oc1cccc(O)c1
Second: C[C@H](N)[C@H](O)c1cccc(O)c1
The activity remaining of the first is higher: 116% for the first, 115% for the second.

Going from `CC[C@H]1OC(=O)[C@H](C)[C@@H](O[C@H]2C[C@@](C)(OC)[C@@H](O)[C@H](C)O2)[C@H](C)[C@@H](O[C@@H]2O[C@H](C)C[C@H](N(C)C)[C@H]2O)[C@](C)(O)C[C@@H](C)C(=O)[C@H](C)[C@@H](O)[C@]1(C)O` to `CC[C@H]1OC(=O)[C@H](C)[C@@H](O[C@H]2C[C@@](C)(OC)[C@@H](O)[C@H](C)O2)[C@H](C)[C@@H](O[C@@H]2O[C@H](C)C[C@H](N(C)C)[C@H]2O)[C@](C)(O)C[C@@H](C)/C(=N\OCOCCOC)[C@H](C)[C@@H](O)[C@]1(C)O`, the activity remaining rises from 117% to 118%.

Going from `O=C1CCC(N2C(=O)c3ccccc3C2=O)C(=O)N1` (stereo not given) to `O=c1c2ccccc2oc2ccc(O)cc12`, the activity remaining rises from 117% to 122%.

Going from `CC[C@H](CCC(C)[C@H]1CCC2C3CCC4C[C@@H](O)CC[C@]4(C)C3CC[C@@]21C)C(C)C` (stereo not given in full) to `CC(=O)O[C@@H]1C[C@@]2(C)C(CC[C@@H]2C(C)=O)C2CCC3=CC(=O)CC[C@]3(C)C21` (stereo not given in full), the activity remaining falls from 102% to 88.2%.

Compared with `CC(=O)O[C@@H]1CC2C(C)(C)C(=O)C3OC3[C@]2(C)C2CC[C@@]3(C)[C@H](c4ccoc4)OC(=O)C4OC43[C@@]21C` (stereo not given in full), `CCC(=O)OCC(=O)[C@@]1(OC(=O)CC)[C@H](C)CC2C3C([C@@H](O)C[C@@]21C)[C@@]1(C)C=CC(=O)C=C1C[C@H]3Cl` (stereo not given in full) is higher in activity remaining: 101% for the first, 106% for the second.

Compared with `COc1cccc(/C=C/C(=O)O)c1C(C)C`, `COc1cc(C(C)=O)cc(OC)c1O` is lower in activity remaining: 122% for the first, 94.5% for the second.

First: NC(=O)c1ncn(C2O[C@H](CO)[C@@H](O)[C@H]2O)c1N (stereo not given in full)
Second: COc1ccc(CCC(=O)c2c(O)cc(O[C@@H]3O[C@H](CO)C(O)[C@H](O)C3O[C@@H]3O[C@@H](C)[C@H](O)[C@@H](O)[C@H]3O)cc2O)cc1O (stereo not given in full)
The activity remaining of the first is lower: 99.1% for the first, 109% for the second.

Compared with `COc1ccc(-c2coc3cc(O)ccc3c2=O)c(OC)c1`, `COc1ccc2c(c1OC)C(=O)O[C@H]2[C@H]1c2c(cc3c(c2OC)OCO3)CCN1C` is higher in activity remaining: 111% for the first, 116% for the second.

Going from `Cc1coc2c1C(=O)C(=O)c1c-2ccc2c1CCCC2(C)C` to `CC[C@@]1(O)C(=O)OCc2c1cc1n(c2=O)Cc2cc3c(CN(C)C)c(O)ccc3nc2-1`, the activity remaining rises from 103% to 121%.

Compared with `CN(C)CCc1c[nH]c2ccc(C[C@H]3COC(=O)N3)cc12`, `CO/N=C1\CN(c2nc3c(cc2F)c(=O)c(C(=O)O)cn3C2CC2)CC1CN` (stereo not given) is lower in activity remaining: 112% for the first, 106% for the second.

First: CC[C@@H](CO)NCCN[C@@H](CC)CO
Second: Nc1nc2c(c(=O)[nH]1)N(C=O)C(CNc1ccc(C(=O)N[C@@H](CCC(=O)O)C(=O)O)cc1)CN2 (stereo not given in full)
The activity remaining of the first is lower: 102% for the first, 104% for the second.

First: CC1(C)OC(=O)NC1=O
Second: CC1=C2C(=CO[C@H](C)[C@H]2C)C(=O)C(C(=O)O)=C1O
The activity remaining of the first is higher: 115% for the first, 94.3% for the second.

Going from `CCc1nc(N)nc(N)c1-c1ccc(Cl)cc1` to `O=C(CC(=O)c1ccccc1)c1ccccc1`, the activity remaining falls from 108% to 101%.
